Measurements from article PMC12136788.
Numbering of substitutions follows the chain as printed. Over roughly 5,800 sequences, “enrichment r” has its median near 0.68; the highest 2% begin near 11. The entries come from a sample that favours the highest values as a whole.

B1: chr10:91630394:91630495:-|CDS|ENSG00000119938|unk|total|mutant (ssRNA)
RNA: GGGAGUUCUACAGUCCGACGAUCCUUGGACCUUAAUGAUAUCUCCUCUGCCUUAAAACACCACGAGGAGAAAAACUUGAUUUCCGAUUUCCCUCAGCCUUCAACCGAUUACUUAAGUUUCCGGAGCCACUUUCAGAAGAACUUCAACAGAGGAUUGAGCAUCA
B2: chr11:20048915:20049016:+|CDS|ENSG00000166833|unk|total|mutant (ssRNA)
RNA: GGGAGUUCUACAGUCCGACGAUCGAGCAGUGGGAGCAGCAGUCCUCUCUACAGCAAGAAUGUGGACCUCAACCAGUCUCCGCCCGCCUCCAGCCCCAGCUCAGCCCACUCGGCCCCUUCCAACAGCCUCACCUGGGGCACCAACAACAGAGGAUUGAGCAUCA
B3: chr1:178479239:178479534:-|three_prime_utr|ENSG00000188585|control|control|control (ssRNA)
RNA: GGGAGUUCUACAGUCCGACGAUCCAGUUUCUGUUUCAUGCAAUCUUCUCUGGAUUUUGAGUAAAUUUUAAUUUUUUAAUCCCUAGUAGAACAAGAUUAGGAAGAACUCGACAUGUGCCAAAAAGCACAGACCUACAACUAACACAACAGAGGAUUGAGCAUCA
B4: chr1:214641902:214642005:+|CDS|ENSG00000117724|unk|total|mutant (ssRNA)
RNA: GGGAGUUCUACAGUCCGACGAUCAGAAAUCAAUGUAAUUUUAAACCUCAGAUGGAUCUUGAAGUUAAAGAAAUUUCUCCCGACCGUUAUAAUGCGCAGUUGGUGCAAUCCGAAGCUAUGCUAAGAAAUAAGGAAUUAAAACUUCAACAGAGGAUUGAGCAUCA
B5: chr20:31664451:31666086:-|three_prime_utr|ENSG00000171552|control|control|control (ssRNA)
RNA: GGGAGUUCUACAGUCCGACGAUCAUGCAGCCCAUGCCCACCUGCCCAUCACAGGGUUGGGCCCAGAUCUGGUCCCUUGCAGCUAGUUUUCUAGAAUUUAUCACACUUCUGUGAGACCCCCACACCUCAGUUCCCUUGGCCUCACAACAGAGGAUUGAGCAUCA
B6: chr10:100209595:100209696:-|CDS|ENSG00000213341|unk|FALSE|unique (ssRNA)
RNA: GGGAGUUCUACAGUCCGACGAUCACUUCUUUCAGAGACAGGAAUUUCUCUGGAUCCUCGGAAACCAGCCUCUCAAUGUGUUCUAGAUGGAGUUGUAAGAAAAUUAAUUAUAAUAUCCCUAGAGUAUGUGAAAUCUAGAGGGAUCAACAGAGGAUUGAGCAUCA
B7: chr6:98868534:98874277:-|three_prime_utr|ENSG00000112234|control|control|control (ssRNA)
RNA: GGGAGUUCUACAGUCCGACGAUCAUUAAAAUUAAUGUGCUUUGUUGGGGUUUAAUUUUGGGAUUGGUUUUGGGUUUUGUUUUUAGUUGUUUUAAUGGUAAGAAUUAAGACAUUUGUAGAUUUUAAAGAAAAAUAUGAAAUUGUCAACAGAGGAUUGAGCAUCA
B8: chr12:81257974:81259660:-|three_prime_utr|ENSG00000139220|control|control|control (ssRNA)
RNA: GGGAGUUCUACAGUCCGACGAUCAUGACUUAUUAAAAGCUGAAAAAUGUGAUUUUUGGGGGGAGUCAGAUAUUACAUUUGAUUAGUUUACUACAAAUUGUAAUAAAAUGCUUAAGUCAUUUGAAUAAUAAACAUCAUCUACAUCAACAGAGGAUUGAGCAUCA
B9: chr8:116643852:116643953:-|3pUTR|ENSG00000147677|unk|FALSE|unique (ssRNA)
RNA: GGGAGUUCUACAGUCCGACGAUCUGUUGUGAAUGAGGAAUUAGGAAUUAGGAGAAUGGUAGUACAUUGGGAAAAACAUAUUUUAGUAAUUUUUAUAUUUUAAAGAUAAUCACAGAUUUUGCUGUUUGUGCAUCACCAAAAUCACAACAGAGGAUUGAGCAUCA
B10: chr9:83661418:83661519:-|3pUTR|ENSG00000135018|msi1|FALSE|unique (ssRNA)
RNA: GGGAGUUCUACAGUCCGACGAUCUAUAGUUGGGUGACCAGAUUUUGUCCUGCAUCUGUCCAGUUUAUUUGCUUUUUAAACAUUAGCCUAUGGUAGUAAUUUAUGUAGAAUAAAAGCAUUAAAAAGAAGCAAAUCAUUUGCACUCAACAGAGGAUUGAGCAUCA
B11: chr5:132541444:132541810:-|three_prime_utr|ENSG00000113525|control|control|control (ssRNA)
RNA: GGGAGUUCUACAGUCCGACGAUCAAAUUGAUAUACUUUUUUCUUAUUUAACUUAACAUUCUGUAAAAUGUCUGUUAACUUAAUAGUAUUUAUGAAAUGGUUAAGAAUUUGGUAAAUUAGUAUUUAUUUAAUGUUAUGUUGUGUCAACAGAGGAUUGAGCAUCA
B12: chr16:11872726:11872856:-|3pUTR|ENSG00000103342|msi1_unk|FALSE|overlapping (ssRNA)
RNA: GGGAGUUCUACAGUCCGACGAUCACAUAAUUGCCUACAAUAAUGAAAACCUACAGGAAUUUUUUUAUUUUUCAUUUUCCCCUUAGGCAUAUUUAGUAUUUUUCCCCCAGGCAGAUCAUUCUGAGUGUGCGAGUGUGUGUGCACCAACAGAGGAUUGAGCAUCA
B13: chr8:80637648:80637749:-|3pUTR|ENSG00000164684|unk|FALSE|unique (ssRNA)
RNA: GGGAGUUCUACAGUCCGACGAUCUGCGCUUAGCUGCAAAGUGCCUGUCAGCAGCUCCAGGCACCAACAAGGUGCCCUUUUAUUAGACAAUUCCUGCCCGAACAUAACCAUAUUGCAGAUGAAAAUUUUCAAUAGAGAAUGACACAACAGAGGAUUGAGCAUCA
B14: chr8:116643852:116643953:-|3pUTR|ENSG00000147677|unk|total|mutant (ssRNA)
RNA: B9 RNA with U41C, A42C, U48C, A49C, U59C, A60C, U83C, A84C
B15: chr1:56708525:56708626:+|3pUTR|ENSG00000162409|unk|FALSE|unique (ssRNA)
RNA: GGGAGUUCUACAGUCCGACGAUCACCUUUCUCAAAUUCUUUUUGCCUCUAUUUAUUUUUGCAUUUCACCAACAGUGAUAAAAUAGUUAAAUGAAACAAAGCAAAGUAUCAACAGUCCCUUAAAUGAGAAUCCUUAUCUUUGAUCAACAGAGGAUUGAGCAUCA

Biological target: T1, UNK ZnF1-6 (called full-length) (human, UniProt Q9C0B0 30-357)
T1 sequence: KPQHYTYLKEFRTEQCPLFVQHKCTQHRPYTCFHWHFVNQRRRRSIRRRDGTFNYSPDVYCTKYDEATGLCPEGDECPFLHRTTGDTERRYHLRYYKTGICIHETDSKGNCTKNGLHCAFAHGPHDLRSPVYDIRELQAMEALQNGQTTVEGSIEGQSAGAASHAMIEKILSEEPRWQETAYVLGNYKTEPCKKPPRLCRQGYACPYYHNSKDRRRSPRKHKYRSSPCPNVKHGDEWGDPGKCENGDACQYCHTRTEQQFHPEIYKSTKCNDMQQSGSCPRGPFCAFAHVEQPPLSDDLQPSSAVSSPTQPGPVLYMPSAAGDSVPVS
Test: nsRBNS (natural sequence RNA bind-n-seq); RBNS binding buffer (assumed for nsRBNS): 25 mM Tris pH 7.5, 150 mM KCl, 3 mM MgCl2, 0.01% Triton X-100, 500 ug/ml BSA, 20 U/ml SUPERase-In, 4 C; UNK is unkempt and MSI1 is Musashi-1; names of the RNAs are library labels; protein concentration not given here; high values mean tight binding

In order of falling binding signal:
1. B9  22.5 enrichment R
2. B7  12.9 enrichment R
3. B12  11.3 enrichment R
4. B10  7.97 enrichment R
5. B11  7.43 enrichment R
6. B5  1.85 enrichment R
7. B13  0.967 enrichment R
8. B8  0.956 enrichment R
9. B15  0.947 enrichment R
10. B2  0.913 enrichment R
11. B6  0.651 enrichment R
12. B14  0.568 enrichment R
13. B3  0.449 enrichment R
14. B4  0.401 enrichment R
15. B1  0.273 enrichment R
